An excerpt weighted towards active compounds, which were near 11% of everything screened.
HCV inhibitor = HCV inhibition | Huh7.5.1 HCVcc-Cre infection, luciferase reporter, 44 h | AID 651820 | Potency, µM (top dose mostly 41.8 µM), for the others: at the top dose activity change, negative = inhibition, usual class: inhibitors | 340,000 compounds, 3.4% hits; also: % is scaled to controls: 0 for no effect and ±100 for the full control effect
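Luciferase read-out (15 sec integration) after a 15 min room-temperature substrate step quantifies HCVcc-Cre infection. Cells, 1,000 per well, had compound added 4 h post-plating, then virus at ~0.5 moi, and were cultured 44 h.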
Vaccinia mCherry = vaccinia inhibition (mCherry reporter); 310,000 compounds, 0.63% hits; Potency, µM (doses to about 36.5 µM), for inactives: top-dose activity change, negative = inhibition, usual class: inhibitors; AID 720579; Vaccinia virus mCherry reporter infection, fluorescence; calls by dose curve; tested in A549 cells; also: % is scaled to controls: 0 for no effect and ±100 for the full control effect; nearly all actives have a fitted effect of over 35% in size
Pf growth 96h = P. falciparum growth inhibition at 96 hour, primary screen for plastid delayed-death inhibitors; P. falciparum luciferase reporter growth, 96 h; Potency, µM (titrated, usually from 28.7 µM), inactives show top-dose activity change, negative = inhibition, usual class: inhibitors; 320,000 compounds, 6.9% hits; AID 504834; also: % is scaled to controls: 0 for no effect and ±100 for the full control effect
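Delayed-death screen, second-generation endpoint: infected erythrocytes, 2% hematocrit, 0.05% parasitemia final; 96 hours at 37 C, 5% CO2; luciferase detection reagent; luminescence decrease equals reduced growth.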
Vaccinia Venus = vaccinia inhibition (Venus reporter); Vaccinia virus Venus reporter expression, fluorescence; Potency, µM (doses to about 36.5 µM), inactives show at the highest dose activity change, negative = inhibition, actives largely listed as inhibitors; 330,000 compounds, 0.46% hits; AID 720580; calls by dose curve; tested in A549 cells; also: % is scaled to controls: 0 for no effect and ±100 for the full control effect; nearly all actives have a fitted effect of over 30% in size
NS1 inh = inhibitors of influenza NS1 protein function; Potency, µM (titrated, usually from 46.1 µM), inactives show top-dose activity, positive = more growth; 270,000 compounds, 0.4% hits; AID 2326; calls by dose curve; also: actives are rising curves; nearly all actives have a fitted effect of over 50% in size
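OD600 was taken as the measure of yeast growth restored by compound in an NS1-expressing S. cerevisiae strain. Cells had been washed out of glucose medium and diluted 1:100 into galactose -URA medium, pH 6.0.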
Pf growth 48h = P. falciparum growth inhibition at 48 hours (one generation). P. falciparum luciferase growth in erythrocytes, 48 h. Potency, µM (top dose mostly 28.7 µM), without a hit: at the highest dose activity change, negative = inhibition, usual class: inhibitors. 310,000 compounds, 5.9% hits; also: % is scaled to controls: 0 for no effect and ±100 for the full control effect
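Here the parasites carry a stable luciferase gene and grow inside erythrocytes in Albumax-based RPMI medium with compound for one erythrocytic cycle. Activity is scored as loss of luminescent signal.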
* hit, by the source's call; i = inactive; u = inconclusive; x = not tested or not shown; [ ] = dose if it differs, or a comment. Unless noted, calls follow the shape of the dose curve; as a rule, active = well fitted inhibition curve with a large enough effect; inconclusive = small, poorly fitted or top-dose-only effect, or another doubt; inactive = no such curve, though single readings can be large or run the other way. Potency is read from the fitted curve at half-maximal effect.

SMILES | HCV inhibitor | Vaccinia mCherry | Pf growth 96h | Vaccinia Venus | NS1 inh | Pf growth 48h
O=C(OCc1ccccc1)c1ccc2c(c1)-c1ccccc1C2=O | u | -18% | u | -8% | 1% | 9.3µM*
CC(C)(C)OC(=O)NCCCCCNC(=O)c1nc[nH]c1C(=O)N1CCN(C(=O)OC(C)(C)C)CC1 | 17% | -22% | u | -19% | x | u
CC1CCC2(CC1)NC(=O)N(CC(=O)Nc1cccc(S(=O)(=O)N3CCOCC3)c1)C2=O (configuration not stated) | -17% | 0%[7.34 µM] | -3% | -4%[7.34 µM] | -3% | -10%
Cc1ccc(NC(=S)N(CCCN2CCCC2)Cc2cccn2Cc2ccc(Cl)cc2)cc1Cl | 0.56µM* | -16% | 41% | -19% | x | u
CC1=NN(C(N)=S)C(=O)C1N=Nc1cccc(C(=O)O)c1 (configuration not stated) | 7% | i | 125% | -4% | 17% | 64%
O=C(CN1c2ccccc2Sc2ccccc21)NNC(=S)Nc1ccc(Cl)cc1Cl | -18% | -28% | 117% | -23% | 20% | 18%
COc1ccc(N=c2scc(-c3ccc(S(=O)(=O)N4CCOCC4)cc3)n2CCCO)cc1 | u | x | -16% | x | -51% | 12µM*
CCOC(=O)C1CCCN(c2c(Nc3cc(C)cc(C)c3)c(=O)c2=O)C1 (configuration not stated) | -2% | 4% | 9.3µM* | -3% | -1% | x
CCOC(=O)c1c(-c2ccccc2)oc2ccc(O)c(CN3CCN(C)CC3)c12 | 13µM* | u | 3.3µM* | u | -5% | 3.7µM*
[O-]/C(=C(\C(=S)Nc1ccc(SC(F)F)cc1)[n+]1ccccc1)c1ccc(Cl)cc1Cl | 13µM* | i | u | -15% | -2% | -17%
CCOC(=O)C1CCCN(CC(=O)Nc2ccc(C(=O)Nc3ccccc3OC)cc2)C1 (configuration not stated) | 11µM* | -1% | u | -13% | x | 12µM*
CCSc1nnc(NC(=O)CSc2nc3c(c(=O)n2C)SC(C)C3)s1 (configuration not stated) | u | -10% | 0% | -8% | 3% | 12µM*
COc1cccc2cc(-c3nnc(-c4ccccc4)o3)c(=O)oc12 | -6% | -9% | 8.3µM* | -18% | 1% | 23%
COc1cc(OC)cc(C(=O)NCC(=O)OCC(=O)c2cc(OC)ccc2OC)c1 | 11% | i | 36% | -5% | -6% | -8%
CCOC(=O)c1c(-c2ccc(OC)cc2)csc1NC(=O)CSc1ccccc1 | u | -29% | 13µM* | -20% | 15% | x
COc1ccc(CNC(=O)C2CCN(C(=O)[C@@H](CC(C)C)NC(=O)OC(C)(C)C)CC2)cc1 | x | x | -16% | x | -5% | 9.3µM*
Cc1cc(C)nc(SCC(=O)Nc2ccc(N3CCOCC3)c(Cl)c2)n1 | 7.9µM* | x | x | u | -13% | -14%
CCn1c(SCC(=O)c2ccc(O)c(O)c2)nnc1-c1ccc(C)cc1 | u | x | -28% | -22% | 10% | u
CC(C)NC(=O)c1cc(-c2ccc(Br)cc2)on1 | 2% | i | u | -10% | -1% | 186%
CCCCOC(=O)c1ccc(Nc2nc3ccc(C(=O)c4ccccc4)cc3n3cnnc23)cc1 | x | -27% | x | u | x | x
O=C(CN1CCCC1)Nc1ccc(-c2nc3cc(NC(=O)CN4CCCC4)ccc3o2)cc1 | u | x | u | x | -6%[9.22 µM] | 2.3µM*
COCCNC(=S)N/N=C(\C)c1ccc(OC)cc1 | 2% | -10% | -10% | -12% | 5% | -21%
Nc1nc(SCC(=O)Nc2ccc([N+](=O)[O-])cc2)[nH]c(=O)c1NC(=O)c1ccc(Br)cc1 | 11% | x | u | x | u | 12%
CCOc1ccc(Br)cc1S(=O)(=O)NCCN1CCCC1 | -6% | x | -2% | x | -4% | x
COc1ccc(Cc2nnc(Nc3ccc(C)cc3)o2)cc1OC | u | x | u | x | -66% | 2.9µM*
SMILES | HCV inhibitor | Vaccinia mCherry | Pf growth 96h | Vaccinia Venus | NS1 inh | Pf growth 48h
CC(=O)c1ccccc1Oc1nc(CN2CCOCC2)nc2scc(-c3cccs3)c12 | 10% | x | x | x | -11% | u
CSc1sc(-c2ccnc(=S)[nH]2)c(-c2ccccc2)c1C#N | -10% | i | -3% | -9% | 7% | 8%
COc1cccc(CNC(=O)COc2cccc3c2OC(C)(C)C3)c1 | u | -3% | -4% | -8% | x | u
Cc1ccc(-c2nc(C#N)c(NCC3CCCO3)o2)cc1 (configuration not stated) | -10% | -7% | 53% | -4% | -14% | 50%
Cc1ccc(NC(=O)c2ccc(NCc3ccc(F)cc3)nc2)cc1 | -4% | -19% | u | 1% | -4% | 19%
Cn1c(=O)cc(Nc2ccccc2)c2c(=O)n(-c3ccccc3)c(=O)n(-c3ccccc3)c21 | 1% | -1% | 4.7µM* | -23% | 4% | 6.6µM*
COc1ccc(-c2cc(C)no2)cc1S(=O)(=O)N1CCN(c2ccccc2F)CC1 | 7.1µM* | i | -21% | u | 15% | -25%
CC(OC(=O)Cn1[nH]c(=O)c2ccccc2c1=O)C(=O)NC1(C#N)CCCCC1 (configuration not stated) | 4% | -12% | u | -13% | x | 10µM*
NC(COCc1ccccc1)c1csc(Nc2ncccn2)n1 (configuration not stated) | x | i | x | -11% | x | x
CCCCCCCCSC1=CC(=O)C(OC)=C(OC)C1=O | x | -7% | x | -8% | x | x
CCOC(=O)c1cnc2c(C)cc(C)cc2c1NCCc1ccc(OC)c(OC)c1 | x | -8% | x | -15% | x | x
Cc1[nH][nH]c(=O)c1C(c1c(C)[nH][nH]c1=O)c1cn(C)c2ccccc12 | 4% | -16% | 15% | -5% | 1% | 10µM*
COc1cccc(CNS(=O)(=O)c2c(C)nc3sccn3c2=O)c1 | 7% | 1% | 0.52µM* | -1% | 12% | 4%
COc1cc(OC)c(C2N(c3cc(C)on3)C(=O)C3CCCN32)cc1OC (configuration not stated) | -36% | x | 4.7µM* | x | 2% | 3%
CC(=Nc1cccc(C)c1)c1sc2ccccc2c1O | u | -10% | 216% | 0% | 0% | 118%
CC(=O)Nc1ccc(NC(=O)CSc2nnc(NC(=O)c3ccc(Br)o3)s2)cc1 | x | -17% | 1% | -26% | 7% | 5%
CCC(C)Sc1ccc(-c2nc3cc(C)ccn3c2NC2CCCCC2)cc1 (configuration not stated) | u | -23% | x | u | x | x
CN(c1ccc(C(=O)N2CCN(Cc3ccccc3)CC2)cc1)S(=O)(=O)c1ccc(Cl)cc1 | 10µM* | -5% | -14% | -21% | -51% | u

Assay outcomes (PubChem BioAssay)
